About 83,000 compounds went through this panel and 20% of them were active in at least one assay; those are over-represented in the sample as a whole.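 How to read the values: 0–100, growth inhibition (40 = 60% inhibited); 0, no net growth; -100 to 0, cell death (-40 = 40% of starting cells died; -100 = all dead).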 A number with no mark means an inactive call. Activity calls are given as the source filed them.
Test system: HS 578T breast
Assay: NCI-60 one-dose screen, 48 h (100 = growth as untreated, 0 = no growth, -100 = all killed)
Conditions: 10 µM unless noted
Description: Growth inhibition of the HS 578T human tumor cell line is measured as a screen for anti-cancer activity. Cells are grown in 96 well plates and exposed to the test compound for 48 hours. Compounds are tested at a single concentration, which is 10^-5 M for most compounds. The reported endpoint is percent growth (GI% or GIPRCNT), where numbers from 0 - 100% represent growth inhibition, and numbers from -100% - 0 represent cell death. For example, a value of 40 represents 60% growth inhibition. A value of 0 means no net growth occurred over the course of the experiment. A value of -40 indicates 40% of cells at the beginning of the experiment died by the end of the experiment. A value of -100 means all cells are dead at the end of the experiment.
NCI-60 Human Tumor Cell Lines Screen was performed using the standard one-dose NCI protocol, which is described in more detail at https://dtp.cancer.gov/discovery_development/nci-60/default.htm.
Compounds with GIPRCNT values below 10 were considered active. Activity score was based on GIPRCNT using the following formula: […]
Score is 0 for GIPRCNT values of 100 or above, 50 for GIPRCNT values of 0, and 100 for GIPRCNT values of -100.

Row | Structure (SMILES) | growth
1 | COc1ccc(/C=C/C(=O)c2ccc(NC(=O)CSc3nnc(-c4cc(OC)c(OC)c(OC)c4)o3)cc2)cc1 | 45.3%
2 | COc1ccc(C[C@H](N)C(=O)N[C@@H]2[C@@H](CO)OC(n3cnc4c(N(C)C)ncnc43)[C@@H]2O)cc1 (stereo not given in full) | 11.8%
3 | CS(=O)(=O)Nc1cccc(-c2ccc3ncnc(Nc4ccc(F)c(Cl)c4)c3c2)c1 | 11.5%
4 | C=C1c2c(Cl)ccc(O)c2C(O)=C2C(=O)[C@]3(O)C(O)=C(C(N)=O)C(=O)[C@@H](N(C)C)[C@@H]3[C@@H](O)[C@H]12 | 5.86% (active)
5 | CCC1S/C(=N\N=C(/C)c2cccs2)N(c2ccccc2)C1=O (stereo not given) | 123%
6 | COc1ccc(-c2[nH]c3ccccc3c2/C=C(\C#N)S(=O)(=O)c2ccccc2)cc1 | 23.8%
7 | C/C(=N/NC(=O)Cn1c2ccccc2c2ccncc21)c1cccs1 | 91.1%
8 | COc1ccc(SC2c3ccc(O)cc3Oc3nc(N)c(C#N)c(N)c32)cc1 (stereo not given) | 94.4%
9 | Cc1cc(O[C@@H]2O[C@@H](C)[C@H](O)[C@@H](O)[C@H]2O)c2c3c(c(O[C@@H]4O[C@@H](C)[C@H](O)[C@@H](O)[C@H]4O)cc2c1)C(=O)c1c(O)cccc1C3=O | -12.8% (active)
10 | COc1cc2nc(C(=O)N3CCCCC3)cc(Nc3ccccc3)c2cc1OC | 95%
11 | COc1ccccc1S(=O)(=O)Nc1ccc2c3c(cc(-c4cnn(C)c4)nc13)C(=O)N2C | 23.8%
12 | Oc1ccccc1/C=N/c1ccccn1 | 143%
13 | Cc1cccc[n+]1CCC[n+]1ccccc1C | 109%
14 | FC(F)(F)c1cn(CC2CNC2)c2ncnc(Cl)c12 | 105%
15 | COc1ccc(C2=NN(C(=O)COc3ccc(Cl)cc3)C(O)(c3cc(F)c(Cl)cc3Cl)C2)cc1 (stereo not given) | 102%
16 | Cc1ccc2c(c1)Nc1ccc(C)cc1C2(C)C | 113%
17 | Nc1nc(Cl)c2c(C(F)(F)F)cn(CC3CCNCC3)c2n1 | 88.7%
18 | COc1ccc(OC)c(NCC(=O)n2nc(/C=C\c3ccc(O)c(OC)c3)cc2/C=C\c2ccc(O)c(OC)c2)c1 | 22.2%
19 | CC(C)(C)NCC(O)COc1c(Br)c(Br)c(Br)c2c1OC(C)(C)C2 (stereo not given) | -64.8% (active)
20 | Nc1ncnc2c1c(-c1ccc(Oc3ccccc3)cc1)nn2C[C@H]1SSC[C@H]1O | 21.6%

Row | Structure (SMILES) | growth
21 | COc1ccc(/C=C/C(=O)c2ccc(-n3cc(CN4CCN(c5cc6c(cc5F)c(=O)c(C(=O)O)cn6C5CC5)CC4)nn3)cc2)cc1OC | 21.5%
22 | S=c1n(CNc2ccc(Cl)nn2)nc(-c2cc(Cl)cc(Cl)c2Cl)n1/N=C/c1ccc(Cl)cc1 | 108%
23 | CCNc1ncnc2n[nH]nc12 | 103%
24 | COc1ccc(-c2nnc(SCC(=O)Nc3ccc(C(=O)/C=C/c4ccccc4)cc3)o2)cc1OC | 110%
25 | Nc1n[nH]c2cccc(C#Cc3cccc(NC(=O)c4cccc(C(F)(F)F)c4)c3)c12 | -0.652% (active)
26 | CC(=O)c1ccc2c(c1)C1C=CCC1[C@H](c1cc3c(cc1Br)OCO3)N2 (stereo not given in full) | 7.06% (active)
27 | S=c1[nH]nc(Cn2c3ccccc3c3ccncc32)o1 | 106%
28 | Cc1nc(-c2ccc(Cl)cc2)ccc1NC(=O)Nc1cccc(C(F)(F)F)c1 | 103%
29 | CC(C)CNCC(O)COc1ccc(C(C)(C)c2ccc(OCC(O)CNCC(C)C)cc2)cc1 (stereo not given) | 65.4%
30 | CCCCNc1cc(C(=O)O)cc(S(N)(=O)=O)c1Oc1ccccc1 | 98.5%
31 | COc1ccc2c(c1)nnc1c3cccnc3[nH]c21 | -24.5% (active)
32 | Cc1[nH]n(C(=O)c2ccncc2)c(=O)c1N=Nc1ccc(S(=O)(=O)Nc2ccncn2)cc1 | 96.7%
33 | NC(CSC(c1ccccc1)(c1ccccc1)c1ccc(F)cc1)C(=O)O (stereo not given) | 16.9%
34 | CCNc1cc(S(=O)(=O)O)ccc1C | 104%
35 | CCNC(=O)Oc1ccc(/C(=C(/CC)Cc2ccccc2)c2ccc(OCCN3CCOCC3)cc2)cc1 | 62.5%
36 | COc1ccc(NC(=O)COCCOCCNC[C@@H]2C(=O)O[C@H]3[C@H]2CC/C(COC(=O)OC/C2=C/CC[C@@]4(C)O[C@H]4[C@H]4OC(=O)[C@@H](CN(C)C)[C@@H]4CC2)=C\CC[C@@]2(C)O[C@@H]32)c(O)c1C(N)=O | 79.2%
37 | CCCCCCCCN(CCCCCCCC)CC(O)c1cc(-c2ccccc2)nc2ccc(OC)cc12 (stereo not given) | 99.1%
38 | CN(CCNCc1ccccn1)CCNCc1ccccn1 | 48.9%
39 | O=S(c1ccccc1)c1ccc2nnnn2n1 (stereo not given) | 97.7%
40 | CN(C)C(=O)Nc1nc2cc(Cl)c(Cl)cc2[nH]1 | 50.8%

Reference: PubChem BioAssay (NCI)
